Experimental data published in PubChem BioAssay (NCATS).
Inconclusive results are not listed. Active and inactive are the calls of the source. The call rests on the fitted dose curve; in most records, active means well fitted inhibition curve with a large enough effect; inconclusive means small, poorly fitted or top-dose-only effect; inactive means flat fitted curve, though single readings scatter.

How the values were obtained:
Test in all cases: qHTS profiling for inhibitors of Plasmodium falciparum proliferation (AID 504749); further: nearly all actives have a fitted effect of over 60% in size
[1] = test system: ATS95; settings: P. falciparum in erythrocytes, SYBR Green DNA, 72 h; series mostly up to 12.8 µM
Method in brief: (§1)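 Parasite proliferation within erythrocytes, 72 h exposure. Endpoint: SYBR Green I fluorescence after overnight lysis at room temperature. Controls: 0.29 uM artemisinin, DMSO.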

[2] = test system: C2A; settings: P. falciparum in erythrocytes, SYBR Green DNA, 72 h; series mostly up to 12.8 µM
Method in brief: as §1

[3] = test system: CP211; settings: P. falciparum in erythrocytes, SYBR Green DNA, 72 h; series mostly up to 12.8 µM
Method in brief: as §1

[4] = test system: CP215; settings: P. falciparum in erythrocytes, SYBR Green DNA, 72 h; series mostly up to 28.7 µM
Method in brief: as §1

[5] = test system: CP217; settings: P. falciparum in erythrocytes, SYBR Green DNA, 72 h; series mostly up to 12.8 µM
Method in brief: as §1

[6] = test system: CP250; settings: P. falciparum in erythrocytes, SYBR Green DNA, 72 h; series mostly up to 12.8 µM
Method in brief: as §1

[7] = test system: CP252; settings: P. falciparum in erythrocytes, SYBR Green DNA, 72 h; series mostly up to 12.8 µM
Method in brief: as §1

[8] = test system: CP256; settings: P. falciparum in erythrocytes, SYBR Green DNA, 72 h; series mostly up to 12.8 µM
Method in brief: as §1

[9] = test system: CP266; settings: P. falciparum in erythrocytes, SYBR Green DNA, 72 h; series mostly up to 28.7 µM
Method in brief: as §1

[10] = test system: CP269; settings: P. falciparum in erythrocytes, SYBR Green DNA, 72 h; series mostly up to 12.8 µM
Method in brief: as §1

[11] = test system: CP325; settings: P. falciparum in erythrocytes, SYBR Green DNA, 72 h; series mostly up to 12.8 µM
Method in brief: as §1

[12] = test system: CP329; settings: P. falciparum in erythrocytes, SYBR Green DNA, 72 h; series mostly up to 12.8 µM
Method in brief: as §1

[13] = test system: ECU; settings: P. falciparum in erythrocytes, SYBR Green DNA, 72 h; series mostly up to 12.8 µM
Method in brief: as §1

[14] = test system: FAB9; settings: P. falciparum in erythrocytes, SYBR Green DNA, 72 h; series mostly up to 12.8 µM
Method in brief: as §1

[15] = test system: N140; settings: P. falciparum in erythrocytes, SYBR Green DNA, 72 h; series mostly up to 12.8 µM
Method in brief: as §1

[16] = test system: P93_24; settings: P. falciparum in erythrocytes, SYBR Green DNA, 72 h; series mostly up to 12.8 µM
Method in brief: as §1

[17] = test system: PAD; settings: P. falciparum in erythrocytes, SYBR Green DNA, 72 h; series mostly up to 12.8 µM
Method in brief: as §1

[18] = test system: PC15; settings: P. falciparum in erythrocytes, SYBR Green DNA, 72 h; series mostly up to 12.8 µM
Method in brief: as §1

[19] = test system: PC26; settings: P. falciparum in erythrocytes, SYBR Green DNA, 72 h; series mostly up to 12.8 µM
Method in brief: as §1

[20] = test system: SC27B; settings: P. falciparum in erythrocytes, SYBR Green DNA, 72 h; series mostly up to 12.8 µM
Method in brief: as §1

Measured: Potency
Potency means the concentration at half of the fitted maximal effect.

Cc1cc(/C=C\c2ccc3cc(N(C)C)ccc3[n+]2C)c(C)n1-c1ccccc1
active: [1] 1.58 µM | [2] 2.51 µM | [3] 1.81 µM | [4] 3.22 µM | [5] 3.16 µM | [6] 2.82 µM | [7] 3.55 µM | [8] 1.58 µM | [9] 2.87 µM | [10] 2.56 µM | [11] 2.56 µM | [12] 2.03 µM | [13] 2.51 µM | [14] 2 µM | [15] 3.98 µM | [16] 0.708 µM | [17] 3.16 µM | [18] 3.55 µM | [19] 3.61 µM | [20] 2.51 µM
